# According to PubChem BioAssay (NCATS):
# Inconclusive results are not listed. Entries that show only a call come without a potency. A number with no mark means an inactive call. Active and inactive are the calls of the source. Calls come from the whole dose curve; as a rule, active = well fitted curve in the direction sought with a large enough effect; inconclusive = small, poorly fitted or top-dose-only effect, or another doubt; inactive = no such curve, though single readings can be large; an effect the other way counts as inactive or inconclusive.
# Key:
# [1] = system: Zika virus NS2B-NS3 protease; experiment: Primary screen GU AMC qHTS for Zika virus inhibitors (AID 1347154); conditions: Zika NS2B-NS3 unlinked protease, AMC fluorogenic substrate; series mostly up to 54.1 µM; note: nearly all actives have a fitted effect of over 70% in size; note: potency is the fitted concentration of half-maximal effect
# In short: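 Unlinked Zika NS2B hydrophilic domain–NS3 protease complex at 25 nM in 10 mM Tris-HCl pH 8.0, 0.01% Tween 20, with an AMC peptide substrate. Fluorescence change (340/450 nm) over 15 min at room temperature, normalized to controls, fitted to 4-parameter Hill.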
# [2] = qHTS of pediatric cancer cell lines to identify multiple opportunities for drug repurposing: Confirmatory screen for control Hh wild type fibroblast cells (AID 1347121); conditions: viability qHTS; series mostly up to 45.9 µM; note: nearly all actives have a fitted effect of over 70% in size; note: potency is the fitted concentration of half-maximal effect
# In short: (§1)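 Viability after 48 h compound treatment at 37C, 500-1,000 cells/well, read as ATP luminescence with CellTiter-Glo. Primary screens used 11-point (MIPE, 0.78 nM-46 µM) or 8-point (NPC, 0.59 nM-46 µM) final concentrations; follow-up screens used 11-point dilutions.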
# [3] = qHTS of pediatric cancer cell lines to identify multiple opportunities for drug repurposing: Confirmatory screen for Rh18 cells (AID 1347125); conditions: Rh18 rhabdomyosarcoma cells, viability; series mostly up to 45.9 µM; note: nearly all actives have a fitted effect of over 55% in size; note: potency is the fitted concentration of half-maximal effect
# In short: as §1
# [4] = target: Furin (Homo sapiens) (UniProt P09958); experiment: Furin counterscreen qHTS for Zika virus inhibitors (AID 1347149); conditions: furin enzymatic counterscreen, fluorogenic substrate; series mostly up to 57.5 µM; note: nearly all actives have a fitted effect of over 70% in size; note: potency is the fitted concentration of half-maximal effect;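 for activity change, negative = inhibition: purified recombinant full-length human furin enzyme at 5 nM; fluorescence gain from furin cutting a BOC-RVRR-AMC peptide substrate over 15 min; top concentration of the series differs between compounds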
# Chain of Furin (Homo sapiens) (P09958 whole entry, looked up): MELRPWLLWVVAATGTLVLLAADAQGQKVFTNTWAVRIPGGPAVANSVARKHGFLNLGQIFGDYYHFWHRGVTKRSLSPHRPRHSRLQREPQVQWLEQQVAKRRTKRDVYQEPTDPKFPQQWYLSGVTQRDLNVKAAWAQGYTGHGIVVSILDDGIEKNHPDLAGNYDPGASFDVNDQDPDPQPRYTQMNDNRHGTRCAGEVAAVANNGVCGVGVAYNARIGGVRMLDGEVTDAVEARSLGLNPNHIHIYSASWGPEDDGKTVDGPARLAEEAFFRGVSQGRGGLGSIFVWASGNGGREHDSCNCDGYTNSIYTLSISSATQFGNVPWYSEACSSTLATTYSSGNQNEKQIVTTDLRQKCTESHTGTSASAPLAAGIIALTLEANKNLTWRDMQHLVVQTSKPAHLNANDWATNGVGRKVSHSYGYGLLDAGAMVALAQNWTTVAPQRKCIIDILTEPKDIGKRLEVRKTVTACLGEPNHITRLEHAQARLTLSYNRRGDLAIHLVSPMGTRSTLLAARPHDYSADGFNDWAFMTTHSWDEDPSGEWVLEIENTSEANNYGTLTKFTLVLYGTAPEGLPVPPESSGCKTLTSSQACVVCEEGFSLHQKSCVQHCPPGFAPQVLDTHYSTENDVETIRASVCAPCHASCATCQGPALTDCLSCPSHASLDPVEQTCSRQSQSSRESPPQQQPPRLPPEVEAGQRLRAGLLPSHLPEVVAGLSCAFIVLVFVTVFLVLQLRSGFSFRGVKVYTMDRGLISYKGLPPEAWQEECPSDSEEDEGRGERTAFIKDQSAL
# In short: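 Fluorogenic cleavage of BOC-RVRR-AMC (2 microM final, Km ~15 µM) was monitored (ex 340, em 450 nm) at 37C after 15 min RT preincubation of 5 nM furin with compounds in HEPES pH 7.0 buffer with CaCl2 and Triton X-100. Percent inhibition was fitted to a 4-parameter Hill curve.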
# [5] = system: Zika virus NS2B-NS3 protease (unlinked); experiment: Optimization of GU AMC qHTS for Zika virus inhibitors: Unlinked NS2B-NS3 protease assay (AID 1347151); conditions: recombinant ZIKV NS2B-NS3 protease, fluorogenic AMC substrate; series mostly up to 52.5 µM; note: nearly all actives have a fitted effect of over 80% in size
# In short: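 Fluorescence gain (340/450 nm) over 15 min at room temperature, ~20% conversion, gave percent inhibition fitted to a 4-parameter Hill equation; enzyme was unlinked NS2B-NS3 (25 nM final), pH 8.0 Tris buffer.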
# [6] = qHTS of pediatric cancer cell lines to identify multiple opportunities for drug repurposing: Confirmatory screen for RD cells (AID 1347124); conditions: RD rhabdomyosarcoma cell viability; series mostly up to 45.9 µM;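 note: cells exposed to compound for 48 h before viability readout; nearly all actives have a fitted effect of over 65% in size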; note: potency is the fitted concentration of half-maximal effect
# In short: as §1
# [7] = qHTS of pediatric cancer cell lines to identify multiple opportunities for drug repurposing: Confirmatory screen for Saos-2 cells (AID 1347127); conditions: Saos-2 osteosarcoma cell viability; series mostly up to 45.9 µM; note: nearly all actives have a fitted effect of over 60% in size
# In short: as §1
# [8] = qHTS of pediatric cancer cell lines to identify multiple opportunities for drug repurposing: Confirmatory screen for OHS-50 cells (AID 1347128); conditions: OHS-50 osteosarcoma cells viability; series mostly up to 45.9 µM;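 note: compound exposure lasted 48 h at 37 degrees C; nearly all actives have a fitted effect of over 55% in size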; note: potency is the fitted concentration of half-maximal effect
# In short: as §1
# [9] = qHTS of pediatric cancer cell lines to identify multiple opportunities for drug repurposing: Confirmatory screen for SK-N-SH cells (AID 1347129); conditions: SK-N-SH neuroblastoma cell viability; series mostly up to 46.1 µM;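 note: cells exposed to compound for 48 h before viability read; nearly all actives have a fitted effect of over 60% in size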; note: potency is the fitted concentration of half-maximal effect
# In short: as §1
# [10] = qHTS of pediatric cancer cell lines to identify multiple opportunities for drug repurposing: Confirmatory screen for Rh41 cells (AID 1347123); conditions: Rh41 rhabdomyosarcoma cells, viability/cytotoxicity qHTS; series mostly up to 45.9 µM;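 note: potency is the fitted concentration of half-maximal effect; 48 h compound exposure; nearly all actives have a fitted effect of over 60% in size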
# In short: as §1
# [11] = Confirmatory screen GU Rhodamine qHTS for Zika virus inhibitors qHTS (AID 1347157); conditions: purified enzyme assay, Rhodamine110 substrate fluorescence, 15 min; series mostly up to 114 µM; note: nearly all actives have a fitted effect of over 70% in size; note: potency is the fitted concentration of half-maximal effect
# In short: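 Compounds, tested up to 114 microM, were incubated for 15 minutes with 25 nM unlinked NS2B-NS3 protease at pH 8.0. Cleavage of 1.5 microM Rhodamine110 substrate was then followed by fluorescence for 15 minutes.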
# [12] = system: Zika virus NS2B-NS3 protease (unlinked complex); experiment: Primary screen GU Rhodamine qHTS for Zika virus inhibitors: Unlinked NS2B-NS3 protease assay (AID 1347159); conditions: Recombinant ZIKV NS2B-NS3 protease, Rhodamine110 substrate fluorescence; series mostly up to 107 µM; note: nearly all actives have a fitted effect of over 60% in size; note: potency is the fitted concentration of half-maximal effect
# In short: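 Noncovalent NS2B hydrophilic domain–NS3 protease domain complex (25 nM) preincubated 15 min at room temperature with compounds (up to 114 microM) in 10 mM Tris-HCl pH 8.0, 0.01% Tween 20; 1.5 microM Rhodamine110 substrate added, fluorescence change over 15 min fitted to Hill equation.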
# [13] = system: Zika virus NS2B-NS3 protease (linked construct); experiment: Confirmatory screen NINDS AMC qHTS for Zika virus inhibitors (AID 1347152); conditions: Purified linked NS2B-NS3, AMC substrate fluorescence; series mostly up to 56.6 µM; note: nearly all actives have a fitted effect of over 70% in size; note: potency is the fitted concentration of half-maximal effect; for activity change, negative = inhibition: top concentration of the series differs between compounds
# In short: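 IC50s from 4-parameter Hill fits of percent inhibition, based on AMC fluorescence gain (340/450 nm) over 15 min with 10 microM Bz-Nle-KRR-AMC. Enzyme: 1 nM linked NS2B-NS3 in Tris-HCl pH 8.0; 15-min compound preincubation.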
# [14] = system: Zika virus NS2B-NS3 protease (linked construct); experiment: Primary screen NINDS Rhodamine qHTS for Zika virus inhibitors (AID 1347160); conditions: purified NS2B-NS3 protease, Rhodamine110 substrate fluorescence; series mostly up to 57.1 µM; note: nearly all actives have a fitted effect of over 55% in size; note: potency is the fitted concentration of half-maximal effect
# In short: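 Purified linked NS2B-NS3 protease (NS2B hydrophilic domain joined to NS3 protease by flexible linker), 25 nM in 10 mM Tris-HCl pH 8.0, 0.01% Tween 20. Compounds titrated, 15 min preincubation at room temperature; 1.5 microM Rhodamine110 substrate, FITC fluorescence change over 15 min.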
# [15] = system: Zika virus NS2B-NS3 protease (unlinked complex); experiment: Confirmatory screen GU AMC qHTS for Zika virus inhibitors (AID 1347153); conditions: Recombinant NS2B-NS3 protease, AMC substrate fluorescence; series mostly up to 57.1 µM; note: nearly all actives have a fitted effect of over 70% in size;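 for potency: enzyme at 25 nM with substrate at 10 µM below its Km of 18.3 µM; potency is the fitted concentration of half-maximal effect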
# In short: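 Noncovalent NS2B hydrophilic domain/NS3 protease complex (25 nM) in 10 mM Tris-HCl pH 8.0, 0.01% Tween 20 was preincubated 15 min at room temperature with compounds. Then 10 µM AMC substrate (Km 18.3 µM) was added; fluorescence was read over 15 min and fitted to a 4-parameter Hill equation.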
# [16] = ZIKV-mCherry secondary qHTS for Zika virus inhibitors (AID 1347158); conditions: Vero cells, ZIKV-mCherry infection imaging, 48-72 h; series mostly up to 49.2 µM; note: top concentration of the series differs between compounds
# In short: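 Vero cells, 5,000/well, plated overnight at 37 °C, then compound added and infected with recombinant ZIKV-mCherry at MOI 1 for 48-72 h. PFA-fixed, Hoechst nuclear stain, high-content imaging; cells with mCherry intensity above 450 RFU scored infected, reported as percent infection.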
smiles,measurement,setting,value
CN[C@@H]1[C@@H](O)[C@@H](O[C@@H]2[C@@H](O)[C@H](O[C@H]3O[C@H](CN)[C@@H](O)[C@H](O)[C@@H]3O)[C@@H](N)C[C@@H]2NC(=O)[C@@H](O)CN)OC[C@]1(C)O,Potency,[1],inactive
Cc1cccc(-c2[nH]c(C(C)(C)C)nc2-c2ccc3c(c2)OCO3)n1,Potency,[2],8.27 µM (active)
same,Potency,[3],inactive
same,Potency,[1],inactive
Nc1nc(Cl)nc2c1ncn2[C@@H]1O[C@H](CO)[C@@H](O)[C@H]1F,Potency,[1],inactive
OC(c1cc(C(F)(F)F)nc2c(C(F)(F)F)cccc12)C1CCCCN1 (stereo not given),Potency,[4],0.961 µM (active)
same,outcome,[5],inactive
same,Potency,[1],inactive
CN[C@@H]1CN(c2ccc3c(=O)c(C(=O)O)cn(-c4nccs4)c3n2)C[C@@H]1OC,Potency,[6],14.4 µM (active)
same,Potency,[3],14.4 µM (active)
same,Potency,[7],inactive
same,Potency,[8],6.44 µM (active)
same,Potency,[9],7.24 µM (active)
Cc1ccc2c(c1)C(=O)[C@]1(O)CCN(c3ccccc3)C1=N2,Potency,[10],11.7 µM (active)
same,Potency,[6],inactive
same,Potency,[8],inactive
same,Potency,[9],inactive
same,Potency,[1],inactive
same,Potency,[11],inactive
same,Potency,[12],inactive
OC1CCC(Nc2ncc3nc(Nc4c(F)cc(F)cc4F)n([C@@H]4CCOC4)c3n2)CC1 (stereo not given in full),Potency,[1],24.1 µM (active)
c1cc(OCCN2CCCCC2)cc(-c2n[nH]c3ccc(-c4ncn[nH]4)cc23)c1,Potency,[4],21.5 µM (active)
same,Potency,[13],24.1 µM (active)
same,Potency,[1],24.1 µM (active)
same,Potency,[12],inactive
same,Potency,[14],inactive
Fc1ccc(C(c2ccc(F)cc2)N2CCN(CC=Cc3ccccc3)CC2)cc1,Potency,[4],inactive
same,Potency,[13],inactive
same,Potency,[15],inactive
CN[C@H]1[C@@H](O[C@@H]2[C@H](O[C@@H]3[C@@H](O)[C@@H](O)[C@@H](N=C(N)N)[C@@H](O)[C@@H]3N=C(N)N)O[C@H](C)[C@@]2(O)C=O)O[C@@H](CO)[C@@H](O)[C@H]1O,Potency,[1],inactive
C=C[C@@H]1CN2CCC1C[C@@H]2C(O)c1ccnc2ccc(OC)cc12 (stereo not given in full),Potency,[1],inactive
CC(C)c1onc(-c2c(Cl)cccc2Cl)c1COc1ccc(C=Cc2cccc(C(=O)O)c2)c(Cl)c1,Potency,[4],30.4 µM (active)
same,Potency,[13],24.1 µM (active)
same,Potency,[15],24.1 µM (active)
same,Potency,[1],13.6 µM (active)
N#CC(c1ccc(Cl)cc1)c1c(Cl)cc(-n2ncc(=O)[nH]c2=O)cc1Cl (stereo not given),Potency,[13],21.5 µM (active)
same,Potency,[15],21.5 µM (active)
COc1cc(Nc2nc3ccccc3nc2NS(=O)(=O)c2ccc(NC(=O)c3ccc(C)c(OC)c3)cc2)cc(OC)c1,Potency,[13],6.98 µM (active)
same,Potency,[15],5.55 µM (active)
same,Potency,[1],inactive
same,Potency,[11],1.39 µM (active)
same,outcome,[16],inactive
same,Potency,[12],1.78 µM (active)
same,Potency,[14],3.16 µM (active)
CCOC(=O)c1c(CSc2ccccc2)n(C)c2cc(Br)c(O)c(CN(C)C)c12,Potency,[1],inactive
COc1cc2nccc(Oc3ccc(NC(=O)Nc4cc(C)on4)c(Cl)c3)c2cc1OC,Potency,[2],inactive
same,Potency,[9],9.35 µM (active)
same,Potency,[1],inactive
same,Potency,[12],inactive
same,Potency,[14],inactive
Cc1nc(C(=O)NCC(=O)O)c(O)c2ccc(Oc3ccccc3)cc12,Potency,[13],21.5 µM (active)
same,Potency,[1],21.5 µM (active)
same,Potency,[11],44.1 µM (active)
same,Potency,[12],22.4 µM (active)
same,Potency,[14],inactive
CC(=O)Nc1cccc(-n2c(=O)n(C3CC3)c(=O)c3c(Nc4ccc(I)cc4F)n(C)c(=O)c(C)c32)c1,Potency,[1],inactive
same,Potency,[12],inactive
same,Potency,[14],inactive
Cc1cc(C(C)Nc2ccccc2)c2nc(N3CCOCC3)cc(=O)n2c1 (stereo not given),Potency,[1],inactive
same,Potency,[12],inactive
same,Potency,[14],inactive
O=C1C(c2c(O)[nH]c3ccccc23)=Nc2ccccc21,Potency,[1],inactive
same,Potency,[12],inactive
same,Potency,[14],inactive
CS(=O)(=O)c1ccc(C2=C(c3ccccc3)C(=O)OC2)cc1,Potency,[1],inactive
same,Potency,[12],inactive
same,Potency,[14],inactive
CN[C@@H](C)[C@H]1[C@H](O)C[C@@]2(C)[C@@H]3CC[C@H]4C(C)(C)[C@@H](NC)CC[C@@]45C[C@@]35CC[C@]12C,Potency,[1],inactive
same,"activity change, negative = inhibition",[12],119% [at 19.1 µM]
same,outcome,[14],inactive [at 10.7 µM]
CCn1c(-c2nonc2N)nc2cncc(CNC3CCNCC3)c21,Potency,[1],inactive
same,Potency,[12],inactive
same,Potency,[14],inactive
CN(C)c1nc(Cc2ccc(NC(=O)c3ccc(C(F)(F)F)cc3)cc2)nc(N(C)C)c1CC(=O)O,Potency,[1],inactive
same,Potency,[12],inactive
same,Potency,[14],inactive
Nc1ncnc2c1c(-c1cccc(OCc3ccccc3)c1)cn2C1CC(CN2CCC2)C1 (stereo not given),Potency,[1],inactive
same,Potency,[12],inactive
same,Potency,[14],inactive
Clc1ccc(C2(c3ccc(-c4cn[nH]c4)cc3)CCNCC2)cc1,Potency,[1],inactive
same,Potency,[12],inactive
same,Potency,[14],inactive
Cc1cc2c(cc1C1(c3ccc(C(=O)O)cn3)CC1)C(C)(C)CCC2(C)C,Potency,[1],inactive
same,Potency,[12],10 µM (active)
same,Potency,[14],14.1 µM (active)
